Laboratory results: PubChem BioAssay AID1220 (Sanford-Burnham Center for Chemical Genomics, 2008)
About 1,300 (0.68%) of roughly 190,000 compounds were called active. The entries come from a sample that favours actives as a whole. A number with no mark means an inactive call. No stated cut-off is given here; in the data, active means inhibition above about 50%; inactive means the rest.

These molecules were tested against Mannose-6-phosphate isomerase (Homo sapiens) (UniProt P34949) (assay: human PMI inhibitors, high substrate, primary screen, biochemical, fluorescence intensity, high mannose 6-phosphate (AID 1220)). Settings: recombinant PMI enzyme, coupled fluorescence intensity; at 20 µM; active compounds read high.
Mannose-6-phosphate isomerase (Homo sapiens), sequence (P34949 whole entry, looked up): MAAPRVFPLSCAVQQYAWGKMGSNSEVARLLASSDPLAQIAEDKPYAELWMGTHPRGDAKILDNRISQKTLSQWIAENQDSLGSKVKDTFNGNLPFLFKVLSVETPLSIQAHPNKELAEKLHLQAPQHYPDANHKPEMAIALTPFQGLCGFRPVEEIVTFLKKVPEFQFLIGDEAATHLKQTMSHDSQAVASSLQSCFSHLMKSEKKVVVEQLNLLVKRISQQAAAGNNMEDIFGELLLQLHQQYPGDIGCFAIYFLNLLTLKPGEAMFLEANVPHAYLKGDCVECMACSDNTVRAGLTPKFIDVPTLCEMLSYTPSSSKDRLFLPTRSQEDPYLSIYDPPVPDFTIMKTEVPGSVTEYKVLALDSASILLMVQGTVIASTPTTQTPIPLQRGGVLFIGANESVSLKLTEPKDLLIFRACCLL
`O=C(CCc1c[nH]c2ccccc12)NCC(=O)Nc1ccc(F)c(F)c1F` was tested, and the inhibition was -1.9%.
`N#CC1=C(N)Oc2c(O)cc3ccccc3c2C1c1ccsc1` (centres undefined) was tested, and the inhibition was 30.3%.
With `CCCCn1c2nc3ccccc3nc2c2c(=O)n(C(C)CC)cnc21` (centres undefined) the inhibition was 53.2% (active).
Work on `O=C(Nc1ccc(F)cc1)Nc1cc(OCC(F)(F)F)cc(OCC(F)(F)F)c1` yielded an inhibition of 8.1%.
In the case of `CC(=O)OCCNc1cc(N2CCN(C)CC2)c2noc3c2c1C(=O)c1ccccc1-3`, the inhibition is reported as 50.5% (active).
For `Fc1ccc2nc(C3CCCCN3Cc3nc(CC4CC4)no3)[nH]c2c1` (centres undefined), the inhibition was 53.6% (active).
With `CC(=O)Oc1cc2oc(=O)cc(C)c2cc1OC(C)=O` the inhibition was 55.7% (active).
Molecule `COc1cc(OC)cc(C(=O)NCC2CCCO2)c1` (centres undefined) has an inhibition of 12.6%.
Work on `Oc1ccc(C=NC2CCCCC2)c(O)c1` yielded an inhibition of 29%.
`CCC(C)c1ccc(NC(=S)NCCn2cc(Br)cn2)cc1` (centres undefined) gave an inhibition of 14.5%.
`COc1cc(/C=C2\SC(c3ccc(C)cc3)=NC2=O)ccc1O` was tested, and the inhibition was 9.3%.
Work on `COc1cccc(C(=O)NC(=S)Nc2ccc3oc(=O)ccc3c2)c1` yielded an inhibition of 4.1%.
For `COc1cc(/C=C(/NC(=O)c2ccccc2)C(=O)Nc2ccccc2)c([N+](=O)[O-])cc1OC`, the inhibition was 27.2%.
For `O=C(O)C1CCCCC1C(=O)Nc1cccc2ccccc12` (centres undefined), the inhibition was 54.6% (active).
For `COc1ccc(-n2c(N)c(C#N)c3ccc([N+](=O)[O-])cc3c2=O)cc1`, the inhibition was 52.3% (active).
Work on `CCOc1cc(NC(=S)NCc2ccco2)c(OCC)cc1NC(C)=O` yielded an inhibition of 7.1%.
In the case of `Cc1ccc(S(=O)(=O)Nc2ccc(O)c(Sc3ncn[nH]3)c2)cc1`, the inhibition is reported as 27.6%.
With `C[C@]12CC[C@@H]3c4ccc(O)cc4CC[C@H]3[C@@H]1CC[C@@H]2O` the inhibition was -6.7%.
Molecule `COc1ccc(CCN2CC(C#N)=C3c4cc(OC)c(OC)cc4CCN3C2)cc1OC` has an inhibition of 21.4%.
In the case of `COc1ccccc1-c1coc2cc(OC(=O)/C=C/c3ccccc3)ccc2c1=O`, the inhibition is reported as 57.1% (active).
With `COc1ccc(N2CCN(CC(=O)NC(=O)NC(C)(C)C)CC2)cc1` the inhibition was 12.2%.
`CCOC(=O)N1CCN(C(=O)Nc2ccc3nc(C)c(C)nc3c2)CC1` showed an inhibition of 48.9%.
In the case of `S=C(Nc1ccc2nccnc2c1)N1CCOCC1`, the inhibition is reported as 69.2% (active).
`Cc1ccc2cccc(Oc3ccc([N+](=O)[O-])cc3[N+](=O)[O-])c2n1` was tested, and the inhibition was 23.3%.
In the case of `CCS(=O)(=O)c1ccc2oc(=O)c(/C=C(\O)c3ccc(Cl)cc3)nc2c1`, the inhibition is reported as 17.4%.
`FC(F)(F)c1cccc(NC(=S)NC(c2ccccc2)c2ccccc2)c1` was tested, and the inhibition was -5.4%.
For `O=C(O)C/C=C(\NC(=O)OCc1ccccc1)C(=O)OCc1ccccc1`, the inhibition was -163%.
`CNC(=S)Nc1cccc2[nH]ncc12` gave an inhibition of 2.6%.
`COC(=O)c1ccc(S(=O)(=O)N2CCCCC2)o1` gave an inhibition of 9%.
In the case of `c1ccc2c(c1)CCN(C1=Nc3cccc4cccc1c34)C2`, the inhibition is reported as 60.2% (active).
Molecule `Fc1ccc(Nc2cccc3nccnc23)cc1` has an inhibition of 26.2%.
For `COc1ccccc1N1CCN(Cc2ccc(OC)c(OC)c2OC)CC1`, the inhibition was -2.8%.
`O=C1c2ccccc2C(=O)c2cc(S(=O)(=O)Nc3ccccc3)ccc21` was tested, and the inhibition was 60.3% (active).
For `COCCNC(=O)CN1CCN(Cc2cccc(Cl)c2)C1=O`, the inhibition was 10.3%.
`COc1ccc(C(c2sc3nc(C)nn3c2O)N2CCCCC2)cc1` (centres undefined) was tested, and the inhibition was 4.3%.
Molecule `Cc1nnc(N/N=C/c2c(Cl)cccc2Cl)n1N` has an inhibition of 32.3%.
For `O=C(COC(=O)/C=C/c1ccccc1[N+](=O)[O-])NCC(F)(F)F`, the inhibition was -8.8%.
Work on `Cc1cc(C)n(-c2nc(NCc3cccnc3)c3c4c(sc3n2)COC(C)(C)C4)n1` yielded an inhibition of 6.9%.
Work on `C=CCOc1c(Cl)cc(CNc2ccc3[nH]c(=O)[nH]c3c2)cc1OC` yielded an inhibition of 35%.
Molecule `O=C(CSc1nnc(C2CC2)n1Cc1ccccc1)N1CCN(S(=O)(=O)c2ccccc2)CC1` has an inhibition of -3.7%.
`Cc1cc(C)n(CCN(C)c2nc3nonc3nc2NC2CC2)n1` showed an inhibition of 14.8%.
With `COc1cc([N+](=O)[O-])ccc1NC(=O)CCCOc1cccc(C)c1C` the inhibition was 9.2%.
`Cc1ccc(NC(=O)c2cc(C)n(-c3ccccc3)c2C)cc1` gave an inhibition of 9.3%.
For `CCOC(=O)N1CCN(Cc2ccccc2Cl)CC1`, the inhibition was 4.6%.
In the case of `CCC(Sc1ccc2nnc(-c3ccc(OC)c(OC)c3)n2n1)C(=O)O` (centres undefined), the inhibition is reported as -19.3%.
In the case of `O=C1C2C3C=CC(CC3)C2C(=O)N1/N=C/c1ccccc1O` (centres undefined), the inhibition is reported as -0.9%.
`CCOc1ccc(NCCC#N)cc1` gave an inhibition of 2.3%.
For `O=c1c2ccccc2sn1-c1ccc(S(=O)(=O)N2CCCC2)cc1`, the inhibition was 5%.
`CNS(=O)(=O)c1cc(C(=O)OCC(=O)NC2CCCc3ccccc32)ccc1Cl` (centres undefined) showed an inhibition of 9.4%.
`CCC(C(=O)OCC(=O)Nc1cc(C)ccc1OC)c1ccccc1` (centres undefined) was tested, and the inhibition was 0.3%.
`O=C(CCCSc1nc2ccccc2s1)NC1=NCCS1` showed an inhibition of 1.7%.
For `Cc1ccc(OCCn2c(Br)nc3c2c(=O)n(C)c(=O)n3C)cc1`, the inhibition was 52.7% (active).
In the case of `Cc1ccc(OCCn2cnc3ccccc3c2=O)c([N+](=O)[O-])c1`, the inhibition is reported as 0.1%.
`COc1ccccc1NC(=O)c1cnc(Nc2ccccc2OC)c2ccccc12` gave an inhibition of 6.4%.
With `CCOc1cc(NC(=S)NCC2CCCO2)c(OCC)cc1NC(=O)c1cccc(F)c1` (centres undefined) the inhibition was 53.7% (active).
`CC(C)C(OC(=O)c1cccs1)C(=O)NCc1ccco1` (centres undefined) showed an inhibition of 1.8%.
Molecule `Cn1cc(S(=O)(=O)CC(=O)Nc2ccc3c(c2)OCO3)c2ccccc21` has an inhibition of 25.7%.
In the case of `O=C(O/N=C\c1ccc(N2CCOCC2)c([N+](=O)[O-])c1)c1ccc(F)cc1`, the inhibition is reported as 8%.
For `Cc1cc(O)c(C=Nc2ccc(Cl)cn2)c(=O)o1`, the inhibition was -60.9%.
`Cc1nn(-c2ccccc2)c(N2CCCC2)c1/C=N/NC(=O)c1ccccc1O` was tested, and the inhibition was -2.8%.
`N#CC1=C(N)Oc2c(ccc3ccccc23)C1c1ccsc1` (centres undefined) was tested, and the inhibition was 53.2% (active).
With `Cc1cccc(C)c1NC(=O)C1=C(O)c2sccc2N(C)S1(=O)=O` the inhibition was 2.2%.
`CC(C)c1ccc(S(=O)(=O)/N=C2/C=C(Sc3ncn[nH]3)C(=O)c3ccccc32)cc1` was tested, and the inhibition was 80% (active).
`O=C(Cc1cccs1)Nc1ccc(S(=O)(=O)N2CCCC2)cc1` gave an inhibition of 39.8%.
`O=[N+]([O-])c1ccc(Oc2cccc3cccnc23)c([N+](=O)[O-])c1` gave an inhibition of 11.4%.
Work on `COc1cccc(OCC(=O)NNC(=S)Nc2ccc(Cl)cc2Cl)c1` yielded an inhibition of 3.7%.
`C=CCOc1c(Cl)cc(CNc2ccc(C)c(Cl)c2)cc1OC` showed an inhibition of 12.6%.
`CCOC(=O)C1=C(C)N(C)C(=O)NC1c1c(C)nn(-c2ccc(C)cc2)c1Cl` (centres undefined) was tested, and the inhibition was -4%.
For `Cc1cc(C)nc(NS(=O)(=O)c2ccc(NC(=O)C3COc4ccccc4O3)cc2)n1` (centres undefined), the inhibition was 54.1% (active).
For `COc1ccc(N)cc1-n1c(C)ccc1C`, the inhibition was 64.2% (active).
In the case of `N#C/C(=C/c1ccc(-c2ccccc2[N+](=O)[O-])o1)C(N)=O`, the inhibition is reported as 51.9% (active).
`CN1C(=O)c2cccc3c(Cl)ccc(c23)C1=O` gave an inhibition of -5.2%.
`Cc1ccc2n(n1)c(=O)c(Cc1ccccc1)c([O-])[n+]2-c1ccccc1` was tested, and the inhibition was 7.7%.
`Cc1nc(-c2ccccc2)nc2[nH]c(C(C)C)cc(=O)c12` gave an inhibition of 16.9%.
Molecule `COc1ccc(C2CC(c3ccc(OC)cc3)n3nc(NC(=O)c4ccco4)nc3N2)cc1` (centres undefined) has an inhibition of 3.4%.
`COc1cccc2c1OCC(C(=O)OCc1cccnc1)=C2` showed an inhibition of 3.9%.
`COCc1cc(C)nc(N/N=C/c2ccc(-c3cc(C(=O)O)ccc3Cl)o2)c1C#N` gave an inhibition of -8.6%.
For `COCc1cc(C)nc(N/N=C/c2ccc(-c3ccc(C(=O)O)c(Cl)c3)o2)c1C#N`, the inhibition was -2.9%.
With `COCc1cc(C)nc(N/N=C/c2ccc(-c3ccc(Cl)cc3[N+](=O)[O-])o2)c1C#N` the inhibition was 55.9% (active).
For `O=C1CCc2cc(S(=O)(=O)NC(C(=O)N3CCN(c4ccccn4)CC3)c3ccccc3)ccc2N1` (centres undefined), the inhibition was -3.8%.
`CNCC/C=C1/c2ccccc2CSc2ccccc21` showed an inhibition of 14.2%.
`COc1ccc(NC(=O)NCc2ccncc2)c(OC)c1` gave an inhibition of 3.6%.
For `COc1ccc(N2CCC(CNC(=O)Nc3ccc(OC)cc3OC)C2)cc1` (centres undefined), the inhibition was 55.7% (active).
`CCOc1ccc(NC(=O)NCC2CCN(c3ccc(OC)cc3)C2)cc1` (centres undefined) was tested, and the inhibition was 22.5%.
`CCNC(=O)Nc1ccc(OC)cc1OC` was tested, and the inhibition was -3.8%.
With `COc1ccc(N2CCC(CNC(=O)Nc3ccc(C)c(C)c3)C2)cc1` (centres undefined) the inhibition was 52.6% (active).
Molecule `COc1ccc(N2CCC(CNC(=O)Nc3ccc(Cl)cc3)C2)cc1` (centres undefined) has an inhibition of 46.2%.
`CCSc1nnc(NC(=O)C(C)(C)C)s1` was tested, and the inhibition was 2%.
Molecule `CCO[C@@H]1OC(C(=O)NCc2ccccc2)=C[C@H](C2CC2)[C@H]1CCCO` has an inhibition of -7.4%.
`Cc1nc(N)[nH]c(=O)c1CCC(=O)OCC(C)C` gave an inhibition of -23.1%.
`Nc1ccc2c(c1)sc1ccccc12` was tested, and the inhibition was 55.2% (active).
`Nc1c([N+](=O)[O-])c(=O)sc2ccccc12` showed an inhibition of -0.6%.
With `Nc1ccc2nc(-c3ccccc3)sc2c1` the inhibition was 26.8%.
`Cc1c(C(=O)NCCc2ccc(S(N)(=O)=O)cc2)cccc1[N+](=O)[O-]` was tested, and the inhibition was -0.5%.
`CCCN1C/C(=C/c2cccc([N+](=O)[O-])c2)C(=O)/C(=C/c2cccc([N+](=O)[O-])c2)C1` showed an inhibition of -2.8%.
Work on `N#CC1=C2SCN(Cc3ccco3)CN2C(=O)CC1c1ccccc1F` (centres undefined) yielded an inhibition of 15%.
Work on `COc1ccc(N2CSC3=C(C#N)C(c4cccc(OC)c4OC)CC(=O)N3C2)cc1` (centres undefined) yielded an inhibition of -24.3%.
In the case of `COc1ccc2ccccc2c1C1CC(=O)N2CN(Cc3ccco3)CSC2=C1C#N` (centres undefined), the inhibition is reported as 62.9% (active).
With `N#CC1=C2SCN(Cc3ccco3)CN2C(=O)CC1c1cccc2ccccc12` (centres undefined) the inhibition was 68.8% (active).
